# About 390 (35%) of roughly 1,100 compounds were called active. Roughly 30% stayed inconclusive and do not appear here. The call rests on the fitted dose curve; in most records, active means well fitted inhibition curve with a large enough effect; inconclusive means small, poorly fitted or top-dose-only effect; inactive means flat fitted curve, though single readings scatter. This is one part of the list. A call without a number means that no potency is given here.
# Biological target: Luciferin 4-monooxygenase (Photinus pyralis) (UniProt P08659)
# Test: qHTS of Nrf2 Activators: Hit Validation in Secondary FLuc Assay; further: nearly all actives have a fitted effect of over 65% in size
# Conditions: firefly luciferase inhibition counter-screen, luminescence; series mostly up to 57.5 µM
# Summary of the method: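 Purified firefly luciferase is tested for inhibition by compounds in the presence of its substrates, ATP and D-luciferin, each at Km. Inhibition marks likely false positives arising from reporter-enzyme stabilization.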
# Potency means the concentration at half of the fitted maximal effect.
row,SMILES,Potency
1,Cc1ccccc1CS(=O)(=O)c1cnc2ccccc2n1,inactive
2,C/C(=N\Nc1ccccn1)c1ccc(Br)s1,12 µM (active)
3,CNc1ccccc(C(=O)/C=C/c2ccccc2OC)c1=O,5.36 µM (active)
4,Oc1ccc2ccccc2c1N=Nc1ccccn1,10.7 µM (active)
5,Cc1nnc2n1N=CC=C(c1ccccc1)S2,inactive
6,S=c1[nH]nc(-c2ccco2)n1/N=C/c1ccccc1,inactive
7,O=C(N/N=C\C=C\c1ccco1)c1cc(-c2ccc3ccccc3c2)n[nH]1,5.36 µM (active)
8,N#Cc1sc2nc(-c3ccccc3)cc(C(F)(F)F)c2c1N,inactive
9,O=C(Oc1cccc(-c2cnc3ccccc3n2)c1)c1ccco1,10.7 µM (active)
10,COC(=O)c1ccccc1NC(=O)COCc1cc(-c2cccs2)on1,inactive
11,COc1ccccc1NC(=O)/C(C#N)=C/C=C/c1ccco1,inactive
12,C=CCSc1nccc(-c2cc(Cl)sc2Cl)n1,inactive
13,O=C1CC(C(=O)Nc2ccc(Br)cc2)S/C(=N\N=C\c2ccco2)N1 (stereo not given),inactive
14,O=C(C=Cc1ccco1)c1ccc2ccccc2c1,0.239 µM (active)
15,O=C(NNC(=O)c1sccc1-n1cccc1)c1cccc(Cl)c1,inactive
16,Nc1nccc(/C=C/c2c(F)cccc2Cl)n1,9.53 µM (active)
17,COc1ccc(Cl)cc1C(=O)NC(=S)Nc1nc(C)cc(C)n1,inactive
18,CCNc1ccc(-c2nc(-c3ccco3)no2)cc1[N+](=O)[O-],0.19 µM (active)
19,O=C(CSc1nnc(-c2cccnc2)o1)c1cc2ccccc2oc1=O,inactive
20,Cc1nc([N+](=O)[O-])c(Br)n1Cc1ccccc1,inactive
21,O=C1S/C(=C\C=C\c2ccco2)C(=O)N1c1ccccc1,6.75 µM (active)
22,O=C(Nc1nnc(-c2cccs2)s1)c1cccc(F)c1,2.39 µM (active)
23,O=C(CCCc1ccccc1)Nc1cccc([N+](=O)[O-])c1,7.57 µM (active)
24,O=C1N/C(=N\N=C\c2ccco2)SC1Cc1ccccc1[N+](=O)[O-] (stereo not given),inactive

row,SMILES,Potency
1,O=C(/C=C/c1ccco1)NCC(=O)N/N=C/c1ccc(Cl)cc1,inactive
2,O=C(/C=C/c1ccco1)Nc1ccc(Cl)c(-c2nc3cc(Cl)ccc3o2)c1,10.7 µM (active)
3,COC(=O)c1sccc1NC(=O)c1c(C)noc1C,inactive
4,O=C1C(=Cc2cccc(Cl)c2)Cc2ccccc21,1.07 µM (active)
5,N#C/C(=C\c1ccccc1)c1ccccn1,9.53 µM (active)
6,O=C(N/N=C\c1ccco1)Nc1cccc(Cl)c1,8.49 µM (active)
7,COc1ccc(Cl)cc1C(=O)O/N=C(\N)c1ccncc1,inactive
8,Brc1ccc(-c2nnc(-c3cccnc3)c3conc23)cc1,inactive
9,O=[N+]([O-])c1ccc(/C=N/N=C/c2ccc([N+](=O)[O-])o2)o1,inactive
10,CSc1nsc(SC)c1C(=O)Nc1ccc(Cl)cc1,inactive
11,N/C(=N\OC(=O)c1ccco1)c1cccc(Br)c1,2.39 µM (active)
12,Fc1cccc(Nc2nc3ccccc3n3cnnc23)c1,inactive
13,CC1Sc2n(c3ccccc3[n+]2C)N=C1c1ccccc1 (stereo not given),inactive
14,Cc1ccsc1-c1ccnc(-n2cccc2)n1,15.1 µM (active)
15,O=c1cc(-c2ccccc2Cl)oc2c(Br)ccc(O)c12,2.39 µM (active)
16,Cc1cc(C)c(C#N)c(OCC(=O)c2ccccc2)n1,inactive
17,COC(=O)c1ccccc1NC(=O)c1cc(-c2ccco2)on1,inactive
18,CN1CCN(CCCNC(=O)c2cc3c(=O)n(C)c4ccccc4c3s2)CC1,inactive
19,N#Cc1c(-c2ccco2)cc(-c2ccccn2)nc1N,12 µM (active)
20,Cc1cccc(-c2n[nH]c(=S)n2/N=C/C=C/c2ccco2)c1,10.7 µM (active)
21,O=C1CC(C(=O)Nc2ccc(Cl)c(Cl)c2)S/C(=N\N=C\c2ccco2)N1 (stereo not given),inactive
22,C[n+]1c2n(c3ccccc31)N=C(c1ccccc1)CS2,inactive
23,O=C1NC(=Nc2ccccc2)S/C1=C\c1ccccc1,7.57 µM (active)
24,COc1cccc(NC(=O)c2cc(Cl)nnc2Cl)c1,inactive

row,SMILES,Potency
1,CCn1nc(C)c(Br)c1-c1nc(-c2cccc(C)c2)no1,inactive
2,Cc1c(CN(C)C)c2c(n1C)C(=O)c1ccc(Br)cc1-2,inactive
3,COC(=O)c1cc2c(s1)-c1cc(F)ccc1OC2,inactive
4,O=C(/C(C=Nc1cccc(C(F)(F)F)c1)=C(/O)c1ccco1)C(F)(F)F,13.5 µM (active)
5,O=c1oc(CCCO)cc2ccc(C#Cc3ccsc3)cc12,2.39 µM (active)
6,CS/C(=C\C(=O)c1ccco1)Nc1ccccc1Cl,2.69 µM (active)
7,O=C(/C=C/Nc1ccc(F)cc1)c1cccs1,0.19 µM (active)
8,COC(=O)C1=C(C)N(C)C(=O)/C1=C\c1ccco1,inactive
9,Clc1ccc(/C=C/c2ncc3ccccn23)cc1,1.51 µM (active)
10,CCn1c(=O)oc2cc(NC(=O)CCl)ccc21,inactive
11,COCCn1c(=NC(=O)c2cc(Cl)sc2Cl)sc2cc(S(N)(=O)=O)ccc21,15.1 µM (active)
12,Clc1cc(-c2ccccc2)nc(-c2ccccc2)n1,inactive
13,CCN1C(=O)/C(=C\c2ccco2)C(C(=O)OC)=C1C,inactive
14,O=C1/C(=C\c2ccco2)NC(=S)N1c1ccccc1,8.49 µM (active)
15,Fc1cccc(Nc2cc(-n3cccn3)ncn2)c1,10.7 µM (active)
16,NC(=O)c1cc2c3ccccc3ccn2c1-c1ccccc1,13.5 µM (active)
17,CCOc1cc2ccccc2cc1C(=O)Nc1ccccn1,5.36 µM (active)
18,Cc1cc(C)c(-n2c(SCCS(=O)(=O)c3ccc(F)cc3)n[nH]c2=O)c(C)c1,inactive
19,Brc1cc2c(cc1/C=N/Nc1nc3ccccc3s1)OCO2,2.69 µM (active)
20,Cc1nc(/N=C(\N)NC(=O)c2ccccc2)nc2ccccc12,3.79 µM (active)
21,c1ccc(N2CC3COc4ccccc4C3=N2)cc1 (stereo not given),4.26 µM (active)
22,Cc1ccc(-n2nc3c([n+]2[O-])CCc2c-3no[n+]2[O-])cc1,inactive
